# Source: the supplement of paper PMC10412459
# Test system: K562 SF3B1 K700E vs K562 SF3B1 WT
# Assay: surviving fraction ratio K562 SF3B1 K700E / K562 SF3B1 WT (each relative to DMSO); higher = less selective killing of SF3B1 K700E cells
# Conditions: 5 days
# How it was run: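 In 384-well plates holding 250 cells per well, isogenic K562 cells bearing an engineered mutant allele and matched wild-type cells received compounds from an in-house 80-compound library 24 h after seeding. Doses were 0.5, 1, 5, 10, 50, 100, 500 and 1,000 nM, with 5 d of continuous culture. Surviving fractions were taken from CellTiter-Glo readings and normalised to DMSO. The value reported is the mutant-over-wild-type ratio of these fractions.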
smiles,measurement,setting,value
Oc1ccc(/C=C/c2cc(O)cc(O)c2)cc1 [resveratrol],surviving fraction ratio K562 SF3B1 K700E / K562 SF3B1 WT,0.5nM,0.896
same,surviving fraction ratio K562 SF3B1 K700E / K562 SF3B1 WT,1nM,0.898
same,surviving fraction ratio K562 SF3B1 K700E / K562 SF3B1 WT,5nM,0.856
same,surviving fraction ratio K562 SF3B1 K700E / K562 SF3B1 WT,10nM,0.905
same,surviving fraction ratio K562 SF3B1 K700E / K562 SF3B1 WT,50nM,1
same,surviving fraction ratio K562 SF3B1 K700E / K562 SF3B1 WT,100nM,1.24
same,surviving fraction ratio K562 SF3B1 K700E / K562 SF3B1 WT,500nM,0.916
same,surviving fraction ratio K562 SF3B1 K700E / K562 SF3B1 WT,1000nM,1.28
CN(Cc1cnc2nc(N)nc(N)c2n1)c1ccc(C(=O)N[C@@H](CCC(=O)O)C(=O)O)cc1 [methotrexate],surviving fraction ratio K562 SF3B1 K700E / K562 SF3B1 WT,0.5nM,0.824
same,surviving fraction ratio K562 SF3B1 K700E / K562 SF3B1 WT,1nM,0.836
same,surviving fraction ratio K562 SF3B1 K700E / K562 SF3B1 WT,5nM,0.971
same,surviving fraction ratio K562 SF3B1 K700E / K562 SF3B1 WT,10nM,2.8
same,surviving fraction ratio K562 SF3B1 K700E / K562 SF3B1 WT,50nM,3.75
same,surviving fraction ratio K562 SF3B1 K700E / K562 SF3B1 WT,100nM,4.08
same,surviving fraction ratio K562 SF3B1 K700E / K562 SF3B1 WT,500nM,3.5
same,surviving fraction ratio K562 SF3B1 K700E / K562 SF3B1 WT,1000nM,3.58
CC(=O)NCC(=O)N1[C@@H]2CC[C@H]1c1ccc(Nc3ncc(C(F)(F)F)c(NC4CCC4)n3)cc12,surviving fraction ratio K562 SF3B1 K700E / K562 SF3B1 WT,0.5nM,0.948
same,surviving fraction ratio K562 SF3B1 K700E / K562 SF3B1 WT,1nM,1.01
same,surviving fraction ratio K562 SF3B1 K700E / K562 SF3B1 WT,5nM,0.872
same,surviving fraction ratio K562 SF3B1 K700E / K562 SF3B1 WT,10nM,0.883
same,surviving fraction ratio K562 SF3B1 K700E / K562 SF3B1 WT,50nM,0.549
same,surviving fraction ratio K562 SF3B1 K700E / K562 SF3B1 WT,100nM,1.05
same,surviving fraction ratio K562 SF3B1 K700E / K562 SF3B1 WT,500nM,1.18
same,surviving fraction ratio K562 SF3B1 K700E / K562 SF3B1 WT,1000nM,1.64
CCCCCCCCCCCCCCCC(=O)Nc1ccn([C@@H]2O[C@H](CO)[C@@H](O)[C@@H]2C#N)c(=O)n1 [Sapacitabine],surviving fraction ratio K562 SF3B1 K700E / K562 SF3B1 WT,0.5nM,0.952
same,surviving fraction ratio K562 SF3B1 K700E / K562 SF3B1 WT,5nM,0.99
same,surviving fraction ratio K562 SF3B1 K700E / K562 SF3B1 WT,50nM,0.729
same,surviving fraction ratio K562 SF3B1 K700E / K562 SF3B1 WT,500nM,1.27
COc1cc2ncnc(Nc3ccc(F)c(Cl)c3)c2cc1OCCCN1CCOCC1 [gefitinib],surviving fraction ratio K562 SF3B1 K700E / K562 SF3B1 WT,0.5nM,0.645
same,surviving fraction ratio K562 SF3B1 K700E / K562 SF3B1 WT,1nM,0.787
same,surviving fraction ratio K562 SF3B1 K700E / K562 SF3B1 WT,5nM,0.848
same,surviving fraction ratio K562 SF3B1 K700E / K562 SF3B1 WT,10nM,0.768
same,surviving fraction ratio K562 SF3B1 K700E / K562 SF3B1 WT,50nM,0.792
same,surviving fraction ratio K562 SF3B1 K700E / K562 SF3B1 WT,100nM,0.802
same,surviving fraction ratio K562 SF3B1 K700E / K562 SF3B1 WT,500nM,0.781
same,surviving fraction ratio K562 SF3B1 K700E / K562 SF3B1 WT,1000nM,0.907
O=C1NC(=NCc2cccs2)S/C1=C\c1ccc2ncccc2c1,surviving fraction ratio K562 SF3B1 K700E / K562 SF3B1 WT,0.2nM,0.909
same,surviving fraction ratio K562 SF3B1 K700E / K562 SF3B1 WT,0.4nM,0.855
same,surviving fraction ratio K562 SF3B1 K700E / K562 SF3B1 WT,2nM,0.878
same,surviving fraction ratio K562 SF3B1 K700E / K562 SF3B1 WT,4nM,0.842
same,surviving fraction ratio K562 SF3B1 K700E / K562 SF3B1 WT,20nM,1.02
same,surviving fraction ratio K562 SF3B1 K700E / K562 SF3B1 WT,40nM,0.921
same,surviving fraction ratio K562 SF3B1 K700E / K562 SF3B1 WT,200nM,0.844
same,surviving fraction ratio K562 SF3B1 K700E / K562 SF3B1 WT,400nM,0.909
CCc1cc(Nc2nccc(-c3c(-c4ccc(OC)c(C(=O)Nc5c(F)cccc5F)c4)nc4ccccn34)n2)c(OC)cc1N1CCC(N2CCN(S(C)(=O)=O)CC2)CC1,surviving fraction ratio K562 SF3B1 K700E / K562 SF3B1 WT,0.5nM,0.969
same,surviving fraction ratio K562 SF3B1 K700E / K562 SF3B1 WT,1nM,0.921
same,surviving fraction ratio K562 SF3B1 K700E / K562 SF3B1 WT,5nM,0.92
same,surviving fraction ratio K562 SF3B1 K700E / K562 SF3B1 WT,10nM,0.907
same,surviving fraction ratio K562 SF3B1 K700E / K562 SF3B1 WT,50nM,0.817
same,surviving fraction ratio K562 SF3B1 K700E / K562 SF3B1 WT,100nM,0.805
same,surviving fraction ratio K562 SF3B1 K700E / K562 SF3B1 WT,500nM,0.824
same,surviving fraction ratio K562 SF3B1 K700E / K562 SF3B1 WT,1000nM,0.842
